# This is part of a sample that, as a whole, favours compounds with a hit. Of some 79,000 tested, about 15% had one in any assay. Values without a mark were called inactive. The source made the active and inactive calls. No stated cut-off is given here; in the data, active means growth inhibition above about 70%; inactive means the rest.
# Assay: NCI Yeast Anticancer Drug Screen. Data for the mlh1 strain (AID 171);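 further: 0% = growth of vehicle-treated control cultures of the same strain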
# Conditions: S. cerevisiae mlh1 strain growth inhibition, active compounds read high
# Procedure: Growth inhibition of yeast strains with defined genetic alterations is measured as a screen for potential anti-cancer activity. Selected strains with alterations in DNA damage repair or cell cycle control were exposed to compounds and growth inhibition was measured relative to vehicle treated controls. The strain used in this assay is mlh1
Structure (SMILES),growth inhibition (at 1.2 µM),growth inhibition (at 3.7 µM),growth inhibition (at 11.0 µM),growth inhibition (at 33.0 µM),growth inhibition (at 100.0 µM)
O=C(/C=C\c1ccc([N+](=O)[O-])o1)Nc1ccc(Cl)cc1,1%,46%,94% (active),93% (active),97% (active)
OCCNCCOc1ccc(/C(=C(/Cl)c2ccccc2)c2ccccc2)cc1,7%,12%,67%,98% (active),98% (active)
CCCc1[nH]nc(C(N)=O)c1N=NN(C)C,7%,-5%,-2%,0%,11%
O=Nc1ccc(Nc2ccccc2)cc1,-42%,-36%,-26%,83% (active),96% (active)
COc1ccc(N2CN(C)CSC2=S)cc1,-53%,-52%,-48%,-3%,57%
NNC(=S)Nc1cccc(Cl)c1,-6%,-17%,-8%,45%,95% (active)
C=Cc1cnc([N+](=O)[O-])n1C,-4%,7%,18%,44%,90% (active)
CCN1/C(=C/c2ccc3ccccc3[n+]2CC)C=Cc2ccccc21,-27%,-15%,41%,97% (active),97% (active)

# — PubChem BioAssay (NCI)
